Counter-ions that a name gives are not always drawn.

For this assay, the system named is Neuro-2a. The assay is described as follows: neurite formation score, plate-normalized to DMSO control mean 5.04 (score (0-8 scale)); higher = more or longer neurites. The note with it: 1 µM. The protocol:
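Neuro-2a mouse neuroblastoma cells in PLL-coated 96-well plates were pre-treated for 1 h in DMEM(+) with each kinase inhibitor at 1 µM, then switched to serum-free DMEM(-) with inhibitor to induce neurite outgrowth and fixed about 2-3 h later. Three blinded observers scored neurite formation from 0 (no neurites) to 8 (long neurites on almost all cells).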
As for `Cc1[nH]c2ccccc2c1C1=C(NCCc2ccc(F)cc2)C(=O)N(C)C1=O`, the neurite formation score is 4.54.
Next, `Cc1nc(NC(=O)N2CCC[C@H]2C(N)=O)sc1-c1csc(C(C)(C)C)n1`: 4.57; `NC1(Cc2ccc(Cl)cc2)CCN(c2ncnc3[nH]ccc23)CC1`: 5.63.
Regarding `O=C(NOCC1CC1)c1ccc(F)c(F)c1Nc1ccc(I)cc1Cl`, the neurite formation score is 3.91.
The same measure for `COc1cc2ncnc(Nc3ccc(O)cc3)c2cc1OC`: 5.02; for `O=C1NC(=O)C(c2ccccc2[N+](=O)[O-])=C1Nc1ccc(O)c(Cl)c1`: 3.9; for `CN(C)C1CCN(C(=O)c2ccc(NC(=O)Nc3ccc(-c4nc(N5CCOCC5)nc(N5CCOCC5)n4)cc3)cc2)CC1`: 4.14.
Next, `CNc1nc(Nc2ccc(C(=O)N3CCOCC3)cc2OC)ncc1Cl`: 4.96.
The same measure for `CN1CCC(CNc2ccc3ncc(-c4cccc(OC(F)(F)F)c4)n3n2)CC1` [SGI-1776 free base]: 5.69; for `CCN(CC)CCNC(=O)c1c(C)[nH]c(/C=C2\C(=O)Nc3ccc(F)cc32)c1C` [Sunitinib]: 5.63.
In the case of `CCn1cc(-c2ccnc3[nH]c(-c4cccc(CN(C)C)c4)cc23)c(-c2ccc(NC(=O)N(C)C)cc2)n1`, the neurite formation score came to 4.69.
The same measure for `O=C(Nc1ccc(-c2ccnc(Nc3ccc(N4CCOCC4)cc3)n2)cc1)C1CCCN1` (stereo not given): 4.02; for `Nc1cccc(S(=O)(=O)N2CCCN(S(=O)(=O)c3ccc4c(c3)OCCO4)CC2)c1`: 4.14.
The same measure for `CNc1nc(-c2ccc3c(N)n[nH]c3c2)cc(N2C[C@@H](C(=O)NC3CCCCC3)CC[C@H]2C)n1`: 4.88.
The same measure for `Oc1ccc(-c2nc(-c3ccc(F)cc3)c(-c3ccncc3)[nH]2)cc1`: 4.57.
Turning to `O=C(O)CCC(=O)Nc1ccc(Br)cn1` [Bikinin], the neurite formation score is 4.54.
Consider `Cc1cc(Nc2cc(N3CCN(C)CC3)nc(Sc3ccc(NC(=O)C4CC4)cc3)n2)n[nH]1` [VX-680 (MK-0457,Tozasertib)], for which the neurite formation score worked out at 5.02.
The same measure for `CCOc1cc(N2CCC(O)CC2)ccc1Nc1ncc2c(n1)N(C)c1ccccc1C(=O)N2C`: 4.69.
The same measure for `O=C(c1cccc(Cl)c1F)N1CCN(Cc2cccc(Nc3nccs3)n2)CC1`: 4.14.
For the compound `FC(F)c1nc2ccccc2n1-c1nc(N2CCOCC2)nc(N2CCOCC2)n1`, the neurite formation score was determined as 4.24.
Compound `COc1ccc(CNC(=O)Nc2ncc([N+](=O)[O-])s2)cc1` gave a neurite formation score of 4.91.
The same measure for `FC(F)(F)c1ccc(/C=C/c2nc(COc3ccc(CCCCn4ccnn4)cc3)co2)cc1` [Mubritinib (TAK 165)]: 4.47; for `Nc1nc(N)c2nc(-c3cccc(O)c3)c(-c3cccc(O)c3)nc2n1`: 4.24; for `CNC(=O)c1cc(Oc2ccc(NC(=O)Nc3ccc(Cl)c(C(F)(F)F)c3)cc2)ccn1` [Sorafenib Tosylate]: 4.57.
Take `NCC(=O)Nc1ccc(-n2nc(C(F)(F)F)cc2-c2ccc3c(ccc4ccccc43)c2)cc1`: the neurite formation score was determined as 5.57.
Next, `COc1ccc(Cl)cc1NC(=O)Nc1cc(C)nc2ccccc12`: 3.91.
In turn, `CNC(=O)Nc1ccc(-c2nc(N3CC4CCC(C3)O4)c3cnn(C4CCC5(CC4)OCCO5)c3n2)cc1` yielded a neurite formation score of 3.54.
Take `Cc1ccc(NC(=O)c2cccc(N(C)C)c2)cc1NC(=O)c1ccc(O)cc1`: the neurite formation score came to 5.63.
Next, `CC(C)(O)CC(=O)NCCn1ccc2ncnc(Nc3ccc(Oc4cccc(C(F)(F)F)c4)c(Cl)c3)c21`: 5.14; `CC(C)CCN1c2nc(Nc3cc(F)c(O)c(F)c3)ncc2N(C)C(=O)C1C` (stereo not given): 4.21; `N=C(N)NCCC(=O)O` [3-Guanidinopropionic Acid]: 5.21.
The same measure for `CN1CCN(c2ccc(OC(F)(F)F)c(Nc3ncc4c(n3)-c3c(c(C(N)=O)nn3CCO)CC4)c2)CC1`: 4.88.
As to `CC(C)Nc1cc(-c2c[nH]c(C(=O)N[C@H](CO)c3cccc(Cl)c3)c2)c(Cl)cn1`, the neurite formation score was 3.47.
Next, `O=C(Nc1c[nH]nc1-c1nc2ccc(CN3CCOCC3)cc2[nH]1)NC1CC1`: 4.02; `C[C@@H]1COCCN1c1cc(C2(S(C)(=O)=O)CC2)nc(-c2cccc3[nH]ccc23)n1`: 4.57; `Cn1cc(-c2[nH]c3cc(NC(=O)[C@H](N)C4CCCCC4)cc4c3c2C=NNC4=O)cn1`: 3.63.
Next, `COc1ccc(S(=O)(=O)N(CCO)c2ccccc2CN(C)C/C=C/c2ccc(Cl)cc2)cc1` [KN-93 Phosphate]: 4.21.
The compound `OCCn1cc(-c2cnc3nnn(Cc4ccc5ncccc5c4)c3n2)cn1` displayed a neurite formation score of 5.02.
Next, `Cc1ccc(-n2nc(C(C)(C)C)cc2NC(=O)Nc2ccc(OCCN3CCOCC3)c3ccccc23)cc1` [BIRB 796 (Doramapimod)]: 4.57.
For the compound `CC[C@H](CO)Nc1nc(NCc2ccccc2)c2ncn(C(C)C)c2n1` [Roscovitine (Seliciclib,CYC202)], the neurite formation score is 4.57.

Values taken from the supplement of paper PMC8047044.
